Screens from PubChem BioAssay.
TMEM16A act: activates or potentiates the mouse TMEM16A chloride channel; Q8BHY3; HEK293 TMEM16A/YFP-H148Q/I152L, iodide quench fluorescence; hits give low values; B-score at 10 µM; 0.3% of 340,000 active; AID 623877;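 active = fluorescence-ratio B-score plate-corrected deviation score at least 3 library SD below zero, with starting fluorescence score within 5 deviations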;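 note: channel opened by trigger with iodide after compound preincubation; score built on the fluorescence ratio of max minus min over baseline; more negative score means more quench and so TMEM16A activation or potentiation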
TLR9-MyD88 block: inhibitors of human TLR9-MyD88 binding; AID 504734; 0.21% of 340,000 active; CHO BLA complementation TLR9-MyD88, CCF4 FRET ratio; inhibition, % at 4.98 µM;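 active = inhibition above the mean over all tested compounds plus 3 SD, cut at about 21% in these data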;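 note: 0% = DMSO only wells and 100% = clavulanate BLA inhibitor control wells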
TLR4 MyD88 comp: blocks binding of human TLR4 to MyD88 | O00206+Q99836 | HeLa CL3-4 TLR4/MyD88 BLA complementation, FRET ratio | inhibition, % at 8.4 µM | 0.18% of 200,000 active; in the data active = inhibition above about 25%;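 note: 0% = vehicle and 100% = reference inhibitor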
ANO1 block: inhibitors of mouse TMEM16A calcium-activated chloride channel; Q8BHY3; HEK293 TMEM16A/YFP iodide influx fluorescence, ionomycin; normalized B-score (activity score, 25-100; higher = stronger inhibition) at 10 µM; 1.2% of 310,000 active; AID 588511;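 active = ratio plate-corrected score three or more library SD toward inhibition, starting fluorescence score within five deviations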;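 note: score derived from kinetic fluorescence span divided by baseline fluorescence per well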
NOD2-RIPK2 inh: blocks binding of human NOD2 to RIPK2. AID 624267. 0.38% of 360,000 active. inhibition, % at 4.98 µM. CHO BLA complementation NOD2-RIPK2, CCF4 ratio. O43353; in the data active = inhibition above about 21%;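 note: 0% = vehicle only and 100% = reference blocker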
HTR2A ag: activates the mouse 5-HT2A serotonin receptor; activation, % at 7.6 µM; 0.66% of 360,000 active; CHO-K1 mHTR2A beta-arrestin complementation, luminescence; percent of 30 µM serotonin response;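 active = activation above a run cutoff, the mean activation of all tested compounds plus 3 SD, cut at about 14% in these data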;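 note: 0% = plate median of compound wells and 100% = 30 µM serotonin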
MOR ag counter: counter-screen for mouse HTR2A agonists: human mu opioid receptor agonists; shares compounds with HTR2A ag; U2OS OPRM1 beta-arrestin PathHunter, luminescence; DMSO 0%, DAMGO 9.3 µM 100%; activation, % at 9.3 µM; 5.3% of 2,300 active;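 active = mean activation above the mean of DMSO-only wells plus 3 SD, cut at about 0.5% in these data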
Target sequence (P35372 whole entry, looked up): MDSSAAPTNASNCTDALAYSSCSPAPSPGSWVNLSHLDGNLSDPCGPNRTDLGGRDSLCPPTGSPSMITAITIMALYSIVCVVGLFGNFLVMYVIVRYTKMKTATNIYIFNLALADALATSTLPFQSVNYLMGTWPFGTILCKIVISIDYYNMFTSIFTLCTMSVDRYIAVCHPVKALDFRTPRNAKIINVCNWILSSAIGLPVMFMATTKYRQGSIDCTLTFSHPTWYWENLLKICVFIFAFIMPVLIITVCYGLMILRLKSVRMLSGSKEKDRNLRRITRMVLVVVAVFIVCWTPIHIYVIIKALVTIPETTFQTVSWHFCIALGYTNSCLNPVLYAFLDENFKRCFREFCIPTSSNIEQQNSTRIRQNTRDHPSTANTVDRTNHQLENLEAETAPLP
m5-HT2A ag conf: confirmation of mouse HTR2A serotonin receptor agonists. shares compounds with HTR2A ag. CHO-K1 PathHunter beta-arrestin recruitment, luminescence; DMSO 0%, 30 µM serotonin 100%. activation, % at 7.6 µM. 19% of 2,300 active;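 active = mean activation across triplicates above the hit threshold derived in the original primary screen, cut at about 15% in these data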
* hit, by the source's call; i = inactive; / = no result given; ! = not active in a repeat. In the library only some 2.4% were active in any assay of this set; here they are far more common.

SMILES | TMEM16A act | TLR9-MyD88 block | TLR4 MyD88 comp | ANO1 block | NOD2-RIPK2 inh | HTR2A ag | MOR ag counter | m5-HT2A ag conf
O=C(c1cccc(S(=O)(=O)NCc2ccccc2)c1)N1CCCCC1 | i | 4 | / | i | -10 | 19* | 0 | 3
Cc1ccccc1N1CC(C(=O)O)CC1=O (configuration not stated) | i | 4 | 11 | i | -3 | 7 | / | /
COc1ccccc1C1=NC(c2ccc(C)cc2)N=C1C (configuration not stated) | i | 0 | -1 | i | 2 | -6 | / | /
Nc1nonc1-n1nnc(C(=O)c2ccccc2)c1-c1ccccc1 | i | -4 | -7 | i | 9 | -5 | / | /
CC(C)(C)C(c1nc2ccccc2[nH]1)n1c(-c2ccsc2)nc2ccccc21 (configuration not stated) | / | / | / | / | 0 | 1 | / | /
COc1ccc(S(=O)(=O)N2CCCCCC2)cc1C(=O)N1CCCC(C(F)(F)F)C1 (configuration not stated) | i | 2 | / | i | -8 | 3 | / | /
O=C(COc1ccccc1Cl)N(Cc1cccs1)C1CCS(=O)(=O)C1 (configuration not stated) | i | -4 | / | i | -18 | 20* | -1 | -4
O=[N+]([O-])c1ccc(CN2CCN(c3ncccn3)CC2)cc1 | i | 8 | / | i | 1 | 12 | / | /
COc1ccccc1NC(=O)Nc1nc(CC(=O)N2CCN(c3ccccc3F)CC2)cs1 | i | 3 | / | i | 5 | 15* | 0 | 0
CC(NC(=O)c1ccc2ccccc2n1)c1ccc(S(N)(=O)=O)cc1 (configuration not stated) | i | -7 | / | i | 3 | 17* | 0 | 1
Cc1cn([C@H]2C[C@H](O)[C@@H](/C=C/C(=O)NCc3ccccc3)O2)c(=O)[nH]c1=O | / | / | / | / | -4 | -3 | / | /
O=C(Nc1ccc(S(=O)(=O)Nc2nccs2)cc1)c1nn(-c2ccccc2)ccc1=O | i | -9 | / | i | -6 | -1 | / | /
CCOC(=O)CC1C(=O)NCCN1C(=S)NC(=O)c1ccccc1OC (configuration not stated) | i | -6 | / | i | -6 | 16* | -1 | -3
O=C(CCN1CCN(c2ccccc2)CC1)Nc1ccc2c(c1)OCO2 | i | -2 | 12 | i | 1 | 13 | / | /
COc1cccc(Cn2cnc(-c3ccccc3OC)c2-c2cccs2)c1 | / | / | / | / | 3 | 24* | -1 | -7
CCN(CC(=O)Nc1ccc(NC(C)=O)cc1)C(=O)CSCC(=O)Nc1ccc(C)cc1 | i | 0 | / | i | -5 | 1 | / | /
CCOC(=O)C1CCN(CC(C)(C)NS(=O)(=O)c2ccc(C)cc2)CC1 | i | 4 | / | i | 2 | 20* | -1 | 2
C[C@H](CO)N1C[C@H](C)[C@@H](CN(C)Cc2cccc3c2OCCCO3)OCc2cnnn2CCCC1=O | / | 6 | / | / | -7 | 19* | 0 | -2
Cc1ccc(NC(=O)C2CCCN2C(=O)OCc2ccccc2)cc1F (configuration not stated) | i | -12 | / | i | 5 | 15* | 0 | -5
CN(C(=O)c1ccccc1Cl)c1ccccc1C(=O)NCc1ccccc1 | i | -14 | / | i | -10 | 35* | -1 | -3
COc1ccccc1NC(=O)c1ccccc1SCC(=O)N1CCCC1 | / | 0 | / | / | -1 | 14* | -1 | -4
COc1ccccc1CNS(=O)(=O)c1c(C)nc2scc(C)n2c1=O | i | 5 | / | i | -2 | 15* | 0 | 1
